Data on six molecules can be found in PubChem BioAssay (NCATS).

Assay [1] in a line: Viability counterscreen for antagonist of constitutive androstane receptor (CAR) against the NCATS DSHEA and TCM libraries (AID 1794837).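 Further: compound exposure lasted 24 h before viability reading; 0% is about no effect.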 In short, it runs like this: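 Cell viability, CellTiter-Fluor, Ex/Em 405/540 nm, 1 h at 37C. HepG2-CYP2B6-hCAR, 2,500 cells/well; cpds + CITCO 48 uM final (antagonist mode), 24 h, 37C/5% CO2.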
For orientation: The purpose of a counterscreen is to sort out artefacts and off-target activity.

Assay [2] is described as follows: Viability counterscreen for agonist of constitutive androstane receptor (CAR) against the NCATS DSHEA and TCM libraries (AID 1794838). Further: 0% is about no effect. In a few lines:
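Viability by CellTiter-Fluor fluorescence, 405/540 nm, after 1 h at 37C. HepG2-CYP2B6-hCAR cells were exposed 24 h to test substances in presence of 0.75 uM PK11195 (final).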

For assay [3], the target named is Nuclear receptor subfamily 1 group I member 3 (Homo sapiens) (UniProt Q14994). The experiment in a line: Primary qHTS for agonist of constitutive androstane receptor (CAR) against the NCATS DSHEA and TCM libraries (AID 1794839).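 Further: HepG2 cells expressing human CAR with a CYP2B6 reporter plus PK11195 antagonist; 0% is about no effect.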 In short, it runs like this:
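Luminescence from ONE-Glo luciferase was the agonist read-out in HepG2-CYP2B6-hCAR cells exposed 24 h to test substances. Wells also held the CAR antagonist PK11195 at 0.75 µM final. Viability was by CellTiter-Fluor fluorescence.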
In general terms: In qHTS, concentration-response curves come from the screen itself.

Assay [4] can be described thus: HepG2 viability counterscreen (readout 2: ATP content) against the NCATS DSHEA and TCM libraries (AID 1794840). Further: 0% is about no effect. In a few lines:
(§1)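 1,000 HepG2 cells/well, 4 h attach; compounds ~24 h, 37C/5% CO2. Readout 1: GF-AFC 25 uM final, 30 min, fluorescence 380/510 nm. Readout 2: CellTiter-Glo, 30 min RT, luminescence.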

Assay [5] in a line: HepG2 viability counterscreen (readout 1: protease activity) against the NCATS DSHEA and TCM libraries (AID 1794841).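 Further: cells exposed to compounds for about 24 h before the protease read; 0% is about no effect.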 In a few lines: as §1
The target in assay [6] is Phospholipid hydroperoxide glutathione peroxidase GPX4 (Homo sapiens) (UniProt P36969). As to the kind of experiment: Primary qHTS Assay for Inhibitors of Recombinant Selenoprotein Glutathione Peroxidase 4 (GPX4) (AID 1845192). Further: nearly all actives have a fitted effect of over 65% in size. In a few lines: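 GR-coupled assay: recombinant GPX4 preincubated 30 min with compound at room temperature; final 200 nM GPX4, 1 mM GSH, 0.5 mM cumene hydroperoxide, 0.5 mM NADPH, 100 nM GR, 0.01% BSA, pH 7.5 Tris. NADPH fluorescence (340/450 nm) read at 0 and 15 min.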
Sequence of Phospholipid hydroperoxide glutathione peroxidase GPX4 (Homo sapiens) (P36969 whole entry, looked up): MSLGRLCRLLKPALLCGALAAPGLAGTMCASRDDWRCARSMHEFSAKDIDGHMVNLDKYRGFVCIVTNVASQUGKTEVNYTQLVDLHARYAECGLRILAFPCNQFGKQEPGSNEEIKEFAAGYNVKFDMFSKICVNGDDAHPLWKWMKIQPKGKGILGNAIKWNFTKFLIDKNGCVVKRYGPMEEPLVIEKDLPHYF

The target in assay [7] is Cytochrome P450 3A4 (Homo sapiens) (UniProt P08684). As to the kind of experiment: qHTS for inhibitors of CYP3A4 against the NCATS DSHEA and TCM libraries (AID 1919971).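 Further: on the % scale 0 is the no-effect control and ±100 the full control effect; inhibition lowers luminescence from luciferin made by CYP3A4.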 In short, it runs like this:
(§2)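 Light output from converted D-luciferin reports remaining CYP activity. Compounds preincubate with enzyme and substrate for 15 min; NADPH regeneration (1x final) runs the reaction for 30-45 min.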

Assay [8] has as its target Cytochrome P450 2D6 (Homo sapiens) (UniProt P10635). The experiment in a line: qHTS for inhibitors of CYP2D6 against the NCATS DSHEA and TCM libraries (AID 1919972). Further: on the % scale 0 is the no-effect control and ±100 the full control effect. In short, it runs like this: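 Steps: enzyme plus luciferin substrate dispensed; test substances pinned; 15 min RT; 1x NADPH regenerating solution added, 30–45 min RT protected from light; detection reagent, 30 min RT; luminescence measured. Minus-enzyme wells as background.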

Assay [9] has as its target Cytochrome P450 2C9 (Homo sapiens) (UniProt P11712). The experiment in a line: qHTS for inhibitors of CYP2C9 against the NCATS DSHEA and TCM libraries (AID 1919973).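 Further: luminogenic pro-luciferin CYP2C9 substrate turned into luciferin with NADPH regeneration; series mostly up to about 34 µM; on the % scale 0 is the no-effect control and ±100 the full control effect.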 In a few lines: as §2
The target in assay [10] is Cytochrome P450 2C19 (Homo sapiens) (UniProt P33261). As to the kind of experiment: qHTS for inhibitors of CYP2C19 against the NCATS DSHEA and TCM libraries (AID 1919974).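 Further: luminescence from luciferin released by CYP2C19 oxidation of a pro-luciferin substrate.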 Further: potency means the concentration at half of the fitted maximal effect. In a few lines:
as §2

Assay [11] is described as follows: KB-3-1 P-gp reporter qHTS against the NCATS DSHEA and TCM libraries (AID 1919975). Further: 0% is about no effect. In a few lines:
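CellTiter-Glo luminescence viability readout; KB-3-1 parental cells, 500/well, attached ~4 h, then compound for ~72 h, 37C, 5% CO2. Bortezomib intraplate control.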

Assay [12] addresses Cytochrome P450 1A2 (Homo sapiens) (UniProt P05177). The experiment in a line: qHTS for inhibitors of CYPIA2 against the NCATS DSHEA and TCM libraries (AID 1919976).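 Further: light from luciferin formed by CYP1A2 from a pro-luciferin substrate; series mostly up to about 37 µM; on the % scale 0 is the no-effect control and ±100 the full control effect.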 In short, it runs like this: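 In this quantitative HTS, inhibition of recombinant human CYP1A2 was measured as loss of luciferin-derived luminescence. Turnover ran 30-45 min at RT after NADPH regeneration solution was added.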

Assay [13] in a line: qHTS Counterscreen for compound interference against the NCATS DSHEA and TCM libraries (AID 1919978).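 Further: compounds preincubated with 1 µM D-luciferin or buffer before detection reagent; % of control where 0% means no effect.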 The note with it: firefly luciferase detection reagent interference, luminescence. In short, it runs like this:
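Luminescence counterscreen for detection-kit interference: compounds at 19.5 nM–39.8 uM final, 15 min RT with 1 uM D-luciferin or buffer only; detection reagent added, 30 min RT, then read.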

Assay [14] can be described thus: Dual reporter qHTS for agonist of Pregnane X Receptor (hPXR) against the NCATS DSHEA and TCM libraries: Fluorescence readout (AID 1920058). Further: 0% is about no effect. In a few lines:
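Measures viability of the PXR reporter HepG2 line by protease-substrate fluorescence (405/540 nm), taken 1 h after CellTiter-Fluor addition. Substances are tested as concentration series over a ~24 h exposure, with rifampicin as agonist control.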

For assay [15], the target named is Nuclear receptor subfamily 1 group I member 2 (Homo sapiens) (UniProt O75469). As to the kind of experiment: Dual reporter qHTS for agonist of Pregnane X Receptor (hPXR) against the NCATS DSHEA and TCM libraries: Luminescence readout (AID 1920059). Further: 0% is about no effect. In a few lines:
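hPXR-Luc HepG2 cells, 2000/well in 5% charcoal-stripped FBS medium, attached 5 h, then exposed 24 h at 37C to compounds. Viability by CellTiter-Fluor, then luciferase luminescence with ONE-Glo.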

The target is the same in assay [16]. As to the kind of experiment: Dual reporter qHTS for antagonist of Pregnane X Receptor (hPXR) against the NCATS DSHEA and TCM libraries: Luminescence Readout (AID 1920060). Further: 0% is about no effect. In short, it runs like this:
(§3)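 Rifampicin-stimulated (2 uM final) hPXR-luciferase HepG2 cells were treated for 24 h with DSNP/TCM substances. Viability came from CellTiter-Fluor fluorescence, reporter activity from ONE-Glo luminescence.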

Assay [17] is described as follows: Dual reporter qHTS for antagonist of Pregnane X Receptor (hPXR) against the NCATS DSHEA and TCM libraries: Fluorescence Readout (AID 1920061). Further: 0% is about no effect. In short, it runs like this:
as §3

In assay [18] the target is Peroxisome proliferator-activated receptor delta (Homo sapiens) (UniProt Q03181). As to the kind of experiment: qHTS assay for small molecule antagonists of peroxisome proliferator-activated receptor delta signaling (AID 588535; active means well fitted inhibition curve with a large enough effect in the signal ratio, with a control signal flat, not every such curve was filed as active; the % refers to the signal ratio). In short, it runs like this:
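Cells were seeded at 4000 per well in assay medium containing 2% charcoal/dextran FBS and held 5 hrs at 37 C. Compounds were then added for 18 hrs. CCF4 substrate was applied for 2 hrs at room temperature before fluorescence reading.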

Values without a mark were called inactive. Inconclusive results are not listed. The source made the active and inactive calls. Unless noted, the call rests on the fitted dose curve; in most records, active means well fitted curve in the direction sought with a large enough effect; inconclusive means small, poorly fitted or top-dose-only effect, or another doubt; inactive means no such curve, though single readings can be large; an effect the other way counts as inactive or inconclusive.

Sequence of Cytochrome P450 2C9 (Homo sapiens) (P11712 whole entry, looked up): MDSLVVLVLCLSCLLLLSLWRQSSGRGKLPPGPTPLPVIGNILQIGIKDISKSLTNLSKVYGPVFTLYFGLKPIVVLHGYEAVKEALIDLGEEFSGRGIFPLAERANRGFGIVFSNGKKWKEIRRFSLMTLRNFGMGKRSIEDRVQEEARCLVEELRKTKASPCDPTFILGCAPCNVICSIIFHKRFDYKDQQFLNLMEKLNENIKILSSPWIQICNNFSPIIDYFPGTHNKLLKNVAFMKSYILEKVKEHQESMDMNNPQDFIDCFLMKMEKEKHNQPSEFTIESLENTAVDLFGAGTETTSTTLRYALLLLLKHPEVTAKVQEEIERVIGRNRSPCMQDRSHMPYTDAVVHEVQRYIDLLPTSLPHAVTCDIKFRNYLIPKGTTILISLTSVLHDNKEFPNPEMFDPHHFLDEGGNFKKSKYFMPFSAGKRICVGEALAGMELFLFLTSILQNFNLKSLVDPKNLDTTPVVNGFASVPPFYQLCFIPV
Sequence of Cytochrome P450 2C19 (Homo sapiens) (P33261 whole entry, looked up): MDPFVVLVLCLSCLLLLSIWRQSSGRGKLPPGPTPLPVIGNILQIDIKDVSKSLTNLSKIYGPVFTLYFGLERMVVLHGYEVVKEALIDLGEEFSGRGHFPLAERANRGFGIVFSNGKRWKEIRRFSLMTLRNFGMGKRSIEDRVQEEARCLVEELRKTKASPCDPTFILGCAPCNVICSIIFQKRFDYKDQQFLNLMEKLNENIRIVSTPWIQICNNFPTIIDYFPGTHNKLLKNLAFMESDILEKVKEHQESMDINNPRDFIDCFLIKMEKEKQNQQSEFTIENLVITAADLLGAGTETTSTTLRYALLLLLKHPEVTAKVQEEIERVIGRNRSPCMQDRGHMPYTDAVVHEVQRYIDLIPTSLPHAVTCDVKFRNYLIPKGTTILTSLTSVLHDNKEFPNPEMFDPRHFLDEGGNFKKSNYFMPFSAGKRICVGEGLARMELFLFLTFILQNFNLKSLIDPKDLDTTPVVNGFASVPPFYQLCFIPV
Sequence of Cytochrome P450 1A2 (Homo sapiens) (P05177 whole entry, looked up): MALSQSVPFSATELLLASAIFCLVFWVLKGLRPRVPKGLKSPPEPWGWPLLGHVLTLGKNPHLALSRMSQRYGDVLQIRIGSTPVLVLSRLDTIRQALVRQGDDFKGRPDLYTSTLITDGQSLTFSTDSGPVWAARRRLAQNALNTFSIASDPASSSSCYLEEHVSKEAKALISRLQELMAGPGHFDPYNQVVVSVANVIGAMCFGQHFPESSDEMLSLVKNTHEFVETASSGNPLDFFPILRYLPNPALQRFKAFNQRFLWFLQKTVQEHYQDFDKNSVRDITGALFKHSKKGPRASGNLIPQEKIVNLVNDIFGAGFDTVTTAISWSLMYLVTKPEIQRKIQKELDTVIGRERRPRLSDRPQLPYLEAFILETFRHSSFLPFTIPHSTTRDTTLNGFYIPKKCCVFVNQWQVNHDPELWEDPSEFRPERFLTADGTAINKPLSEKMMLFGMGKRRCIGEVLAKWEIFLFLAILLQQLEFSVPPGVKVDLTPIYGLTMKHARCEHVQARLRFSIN
Sequence of Nuclear receptor subfamily 1 group I member 2 (Homo sapiens) (O75469 whole entry, looked up): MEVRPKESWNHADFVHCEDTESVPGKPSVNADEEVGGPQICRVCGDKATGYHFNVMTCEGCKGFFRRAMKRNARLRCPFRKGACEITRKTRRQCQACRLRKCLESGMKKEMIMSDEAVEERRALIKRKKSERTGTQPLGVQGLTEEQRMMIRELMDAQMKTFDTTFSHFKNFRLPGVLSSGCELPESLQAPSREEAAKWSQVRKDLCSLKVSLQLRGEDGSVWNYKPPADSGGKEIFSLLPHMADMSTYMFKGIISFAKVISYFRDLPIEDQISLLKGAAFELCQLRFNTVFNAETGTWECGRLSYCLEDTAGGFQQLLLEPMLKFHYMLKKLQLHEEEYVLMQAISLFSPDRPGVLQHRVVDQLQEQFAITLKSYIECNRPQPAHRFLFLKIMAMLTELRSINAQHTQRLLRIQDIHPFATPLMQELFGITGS
Sequence of Cytochrome P450 2D6 (Homo sapiens) (P10635 whole entry, looked up): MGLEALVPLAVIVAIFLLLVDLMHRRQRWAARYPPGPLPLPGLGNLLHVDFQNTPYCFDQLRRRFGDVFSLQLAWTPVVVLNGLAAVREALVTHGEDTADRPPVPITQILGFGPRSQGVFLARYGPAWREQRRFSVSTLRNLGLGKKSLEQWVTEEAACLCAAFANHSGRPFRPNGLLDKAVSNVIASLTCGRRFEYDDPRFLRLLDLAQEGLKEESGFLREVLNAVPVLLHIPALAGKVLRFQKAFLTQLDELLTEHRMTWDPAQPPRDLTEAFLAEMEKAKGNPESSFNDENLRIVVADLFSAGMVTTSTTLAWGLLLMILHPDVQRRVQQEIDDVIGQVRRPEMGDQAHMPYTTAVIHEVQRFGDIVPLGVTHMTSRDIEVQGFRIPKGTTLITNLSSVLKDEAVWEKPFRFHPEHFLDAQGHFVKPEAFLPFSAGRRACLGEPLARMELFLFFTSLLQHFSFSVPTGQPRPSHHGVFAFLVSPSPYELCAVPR
Sequence of Nuclear receptor subfamily 1 group I member 3 (Homo sapiens) (Q14994 whole entry, looked up): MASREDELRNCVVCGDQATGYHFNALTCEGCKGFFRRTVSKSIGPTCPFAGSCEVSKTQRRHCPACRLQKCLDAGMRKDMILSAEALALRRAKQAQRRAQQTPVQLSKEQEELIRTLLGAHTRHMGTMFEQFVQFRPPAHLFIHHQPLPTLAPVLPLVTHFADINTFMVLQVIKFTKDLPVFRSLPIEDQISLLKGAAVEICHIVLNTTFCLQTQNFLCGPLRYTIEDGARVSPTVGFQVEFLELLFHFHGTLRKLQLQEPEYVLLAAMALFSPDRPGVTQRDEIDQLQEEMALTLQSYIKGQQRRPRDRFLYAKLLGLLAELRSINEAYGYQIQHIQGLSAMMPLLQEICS
Sequence of Cytochrome P450 3A4 (Homo sapiens) (P08684 whole entry, looked up): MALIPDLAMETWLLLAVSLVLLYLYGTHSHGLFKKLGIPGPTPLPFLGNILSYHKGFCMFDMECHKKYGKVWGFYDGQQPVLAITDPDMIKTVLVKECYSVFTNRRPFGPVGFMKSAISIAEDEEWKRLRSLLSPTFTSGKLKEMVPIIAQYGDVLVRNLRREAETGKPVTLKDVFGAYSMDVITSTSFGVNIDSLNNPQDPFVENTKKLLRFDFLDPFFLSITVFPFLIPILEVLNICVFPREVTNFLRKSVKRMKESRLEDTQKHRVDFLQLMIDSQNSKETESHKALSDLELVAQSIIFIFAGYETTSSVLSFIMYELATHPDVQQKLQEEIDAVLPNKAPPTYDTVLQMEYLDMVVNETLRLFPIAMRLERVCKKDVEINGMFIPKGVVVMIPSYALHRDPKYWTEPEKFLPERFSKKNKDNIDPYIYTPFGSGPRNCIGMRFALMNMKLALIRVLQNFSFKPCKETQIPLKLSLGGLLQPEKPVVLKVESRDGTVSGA
Sequence of Peroxisome proliferator-activated receptor delta (Homo sapiens) (Q03181 whole entry, looked up): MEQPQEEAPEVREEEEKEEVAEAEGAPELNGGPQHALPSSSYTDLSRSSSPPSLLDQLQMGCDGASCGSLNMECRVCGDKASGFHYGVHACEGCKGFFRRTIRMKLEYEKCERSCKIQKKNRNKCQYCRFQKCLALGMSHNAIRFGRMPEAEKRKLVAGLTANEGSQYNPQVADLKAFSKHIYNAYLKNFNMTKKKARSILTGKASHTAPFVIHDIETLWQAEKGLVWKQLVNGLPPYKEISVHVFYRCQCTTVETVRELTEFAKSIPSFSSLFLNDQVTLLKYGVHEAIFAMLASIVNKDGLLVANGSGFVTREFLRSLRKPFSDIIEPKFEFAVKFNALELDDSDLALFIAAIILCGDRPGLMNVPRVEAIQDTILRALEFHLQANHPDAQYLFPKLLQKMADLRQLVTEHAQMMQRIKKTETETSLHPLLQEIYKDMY

Turning to `CC(C)=CCCC(C)=CCCC(C)=CCCC=C(C)CCC=C(C)CCC=C(C)C`, the result in assay [1], in assay [2], in assay [4], in [5], in assay [11] and in assay [14] was inactive. The outcome in assay [16] and in assay [17] was inactive. In addition, the Potency entry in [3], in assay [6], in [7], in [8], in [9] and in assay [10] was “inactive” in each case. Further, the Potency entry in assay [12] and in assay [15] was “inactive” each time. In assay [13], the max response was -1.5%.
For the molecule `C=CC(=C)CCC=C(C)C`, the Potency entry in assay [18], in [3], in assay [7], in assay [8], in [9] and in assay [10] was “inactive” each time. Besides, in assay [12], the Potency entry is “inactive”. For the same molecule, the call in assay [1], in assay [2], in assay [4], in [5], in [11] and in assay [14] was inactive. The molecule was classed as inactive in assay [16] and in [17]. The max response in assay [13] is 1.58%.
As to `CC[C@H](CC[C@@H](C)[C@H]1CCC2C3CCC4C[C@@H](O)CC[C@]4(C)C3CC[C@@]21C)C(C)C` (stereo partly drawn), the molecule was called inactive in assay [1], in [2], in assay [4], in [5], in assay [11] and in assay [14]. Besides, the result in assay [16] and in assay [17] was inactive. The Potency entry in assay [3], in assay [7], in assay [8], in assay [9], in [10] and in assay [12] was “inactive” in each case. Also, the Potency result in assay [15] is “inactive”. Further, the max response in [13] is -1.23%.
On to `Cc1ncc(COP(=O)(O)O)c(C)c1O`, for which the call in assay [1], in assay [2], in [4], in assay [5], in [11] and in assay [14] was inactive. Besides, the molecule was called inactive in assay [16] and in assay [17]. In addition, the Potency entry in assay [3], in [6], in [7] and in assay [8] was “inactive” each time. In addition, the Potency in assay [10] was 7.08 µM (active). Besides, in assay [13], the max response is -1.84%.
Turning to `COc1ccc(C(=O)O)cc1`, the result in assay [1], in [2], in assay [4], in [5], in assay [11] and in assay [14] was inactive. Also, the molecule was classed as inactive in assay [16] and in [17]. The Potency entry in assay [3], in [7], in [8], in [9], in assay [10] and in [12] was “inactive” each time. Also, the max response in assay [13] was -1.54%.
For the molecule `CC1(C)CC[C@]2(C(=O)O)CC[C@]3(C)C(=CCC4[C@@]5(C)CC[C@@H](O)C(C)(C)C5CC[C@]43C)C2C1` (stereo partly drawn), the result in [1], in [2], in [4], in assay [5], in assay [11] and in assay [14] was inactive. Besides, the call in assay [16] and in assay [17] was inactive. In addition, the Potency result in assay [3], in assay [8], in assay [9], in [10], in assay [12] and in assay [15] was “inactive” in each case. The max response in assay [13] is -3.58%.
